Laboratory results from PubChem BioAssay (NCATS).
Inconclusive results are not listed. Activity calls are given as the source filed them. Calls follow the shape of the dose curve; as a rule, active = well fitted curve in the direction sought with a large enough effect; inconclusive = small, poorly fitted or top-dose-only effect, or another doubt; inactive = no such curve, though single readings can be large; an effect the other way counts as inactive or inconclusive.

Tests used:
[1] = S16 Schwann cell PMP22 intronic element firefly luciferase assay (AID 624032); also: nearly all actives have a fitted effect of over 30% in size; also: potency is read from the fitted curve at half-maximal effect
How it was run: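 Rat S16 Schwann cells stably carrying firefly luciferase driven by a PMP22 intronic element, in 10% FBS, treated 24 h at 37 C. ONE-Glo luminescence normalized to PTC124 control and DMSO (0%); curves classed by r2, magnitude and activity.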

[2] = S16 Schwann cell viability assay (CellTiter-Glo assay) (AID 624031);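 also: native untransfected S16 rat Schwann cells; cellular ATP luminescence as a viability measure; nearly all actives have a fitted effect of over 70% in size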
How it was run: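 Following overnight culture in 10% FBS DMEM, parental S16 rat Schwann cells are dosed for 24 h at 37 °C. Viability is read as CellTiter-Glo luminescence and expressed as % activity relative to DMSO (0%) and no-cell wells.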

AA1029 = assay: qHTS profiling for inhibitors of Plasmodium falciparum proliferation (AID 504749); also: nearly all actives have a fitted effect of over 60% in size; also: potency is read from the fitted curve at half-maximal effect; details: P. falciparum in erythrocytes, SYBR Green DNA, 72 h; series mostly up to 28.7 µM
How it was run: (§1)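 Each compound contacts P. falciparum-infected red blood cells for 72 h at 37 C; lysis buffer (Tris, EDTA, saponin, Triton X, SYBR Green I) is added and fluorescence measured next morning; values normalized to controls.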

AS120 = assay: as above; details: P. falciparum in erythrocytes, SYBR Green DNA, 72 h; series mostly up to 28.7 µM
How it was run: as §1

ATS95 = assay: as above; details: P. falciparum in erythrocytes, SYBR Green DNA, 72 h; series mostly up to 28.7 µM
How it was run: as §1

CP194 = assay: as above; details: P. falciparum in erythrocytes, SYBR Green DNA, 72 h; series mostly up to 28.7 µM
How it was run: as §1

CP247 = assay: as above; details: P. falciparum in erythrocytes, SYBR Green DNA, 72 h; series mostly up to 28.7 µM
How it was run: as §1

CP266 = assay: as above; details: P. falciparum in erythrocytes, SYBR Green DNA, 72 h; series mostly up to 28.7 µM
How it was run: as §1

CP297 = assay: as above; details: P. falciparum in erythrocytes, SYBR Green DNA, 72 h; series mostly up to 28.7 µM
How it was run: as §1

DFO2036 = assay: as above; details: P. falciparum in erythrocytes, SYBR Green DNA, 72 h; series mostly up to 28.7 µM
How it was run: as §1

DIV14 = assay: as above; details: P. falciparum in erythrocytes, SYBR Green DNA, 72 h; series mostly up to 28.7 µM
How it was run: as §1

GB4 = assay: as above; details: P. falciparum in erythrocytes, SYBR Green DNA, 72 h; series mostly up to 28.7 µM
How it was run: as §1

P93_24 = assay: as above; details: P. falciparum in erythrocytes, SYBR Green DNA, 72 h; series mostly up to 28.7 µM
How it was run: as §1

P94_40 = assay: as above; details: P. falciparum in erythrocytes, SYBR Green DNA, 72 h; series mostly up to 28.7 µM
How it was run: as §1

PAD = assay: as above; details: P. falciparum in erythrocytes, SYBR Green DNA, 72 h; series mostly up to 28.7 µM
How it was run: as §1

PC15 = assay: as above; details: P. falciparum in erythrocytes, SYBR Green DNA, 72 h; series mostly up to 28.7 µM
How it was run: as §1

SC27B = assay: as above; details: P. falciparum in erythrocytes, SYBR Green DNA, 72 h; series mostly up to 28.7 µM
How it was run: as §1

TAB165 = assay: as above; details: P. falciparum in erythrocytes, SYBR Green DNA, 72 h; series mostly up to 28.7 µM
How it was run: as §1

Dd2 = assay: as above; details: P. falciparum in erythrocytes, SYBR Green DNA, 72 h; series mostly up to 28.7 µM
How it was run: as §1

ICS = assay: as above; details: P. falciparum in erythrocytes, SYBR Green DNA, 72 h; series mostly up to 28.7 µM
How it was run: as §1

Measured: Potency

O=c1[nH]c(=O)n([C@H]2C[C@H](O)[C@@H](CO)O2)cc1/C=C/Br
inactive: [1]

CC12CCC3C4CCC(=O)C(O)=C4CCC3C1CCC2OC(=O)CCC1CCCC1 (stereo not given)
not listed: Dd2 | ICS
inactive: all other assays above

C[C@H](N)Cc1ccccc1
not listed: DIV14
inactive: all other assays above

CCCCCC(O)C1C(=O)OC(C)C(O)\C=C/C=C\C=C/C=C\C=C(\C)C(O)C(O)C(O)CC(O)CC(O)CC(O)CC(O)CC1O (stereo not given)
inactive: all assays above

Cc1cc(C)cc(C(=O)OC2CC3CCC(C2)N3C)c1 (stereo not given)
active: DIV14 7.57 µM
not listed: [1] | [2] | PAD | PC15 | Dd2 | ICS
inactive: all other assays above

C#C[C@]1(O)CC[C@H]2[C@@H]3CCC4=CC(=O)CCC4(C)[C@H]3CCC21C (stereo not given in full)
not listed: CP247 | CP297
inactive: all other assays above

C=CC[C@]1(O)CCC2C3CCC4=CCCCC4C3CCC21C (stereo not given in full)
active: [1] 22.8 µM
not listed: [2] | ATS95 | CP266 | DIV14 | P94_40 | PC15 | Dd2 | ICS
inactive: all other assays above

CN1C2CCC1C(C(=O)O)C(OC(=O)c1ccccc1)C2 (stereo not given)
inactive: all assays above

Nc1nc(O)c(-c2ccccc2)o1
not listed: [2] | CP266
inactive: all other assays above

OC[C@@H](O)[C@H]1O[C@@H]2OC(C(Cl)(Cl)Cl)O[C@H]2[C@H]1O (stereo not given in full)
inactive: all assays above

C[C@]12C=CC(=O)C=C1CC[C@@H]1C2CC[C@]2(C)OC(=O)CCC12 (stereo not given in full)
inactive: all assays above

[S]=[Sb][S][Sb]=[S]
inactive: all assays above

CCCCCc1cc(O)c2c(c1)OC(C)(C)C1CC=C(C)CC21 (stereo not given)
active: AA1029 2.82 µM | AS120 2.24 µM | ATS95 3.16 µM | CP194 5.36 µM | CP247 5.01 µM | CP266 12 µM | DFO2036 3.16 µM | DIV14 1.51 µM | Dd2 2.51 µM | GB4 1.69 µM | ICS 891 nM | P93_24 2.51 µM | P94_40 2.51 µM | PAD 1.78 µM | PC15 5.01 µM | SC27B 2 µM | TAB165 2 µM

C=C1Nc2ccccc2C(=O)N1c1ccccc1C
inactive: all assays above

C[C@@H]1CC[C@H]2[C@@H](C)C(=O)O[C@@H]3OC4(C)CC[C@@H]1C32OO4 (stereo not given in full)
active: AA1029 0.0112 µM | AS120 0.0071 µM | ATS95 0.0112 µM | CP194 0.0169 µM | CP247 0.01 µM | CP266 0.019 µM | CP297 0.0151 µM | DFO2036 0.0071 µM | DIV14 0.0076 µM | Dd2 0.0063 µM | GB4 0.0067 µM | ICS 2.5 nM | P93_24 0.0035 µM | P94_40 0.0028 µM | PAD 0.0071 µM | PC15 0.01 µM | SC27B 0.0071 µM | TAB165 0.0032 µM

C[C@]12CCC3C(CCC4=C(Cl)C(=O)CC[C@@]43C)C1CCC2O (stereo not given in full)
not listed: [1]
inactive: all other assays above

CCCC(C)C1(CC)C(=O)NC(=S)NC1=O (stereo not given)
inactive: all assays above

Cc1ccc2c(c1)[C@@H]1CN(C)CC[C@H]1N2
not listed: [1] | CP266 | GB4
inactive: all other assays above

O=[N+]([O-])OC1CO[C@H]2C(O[N+](=O)[O-])COC12 (stereo not given in full)
inactive: all assays above

CC1(C)S[C@@H]2[C@H](N)C(=O)N2C1C(=O)O (stereo not given in full)
inactive: all assays above

OCC(O)[C@H]1O[C@@H]2O[C@H](C(Cl)(Cl)Cl)O[C@@H]2[C@H]1O (stereo not given in full)
inactive: all assays above

COC(C(=O)C(O)C(C)O)C1Cc2cc3cc(OC4CC(OC5CC(O)C(OC)C(C)O5)C(OC(C)=O)C(C)O4)c(C)c(O)c3c(O)c2C(=O)C1OC1CC(OC2CC(OC3CC(C)(O)C(OC(C)=O)C(C)O3)C(O)C(C)O2)C(O)C(C)O1 (stereo not given)
active: AA1029 0.794 µM | AS120 0.794 µM | ATS95 0.708 µM | CP194 6.75 µM | CP247 1.78 µM | CP297 4.26 µM | DFO2036 1 µM | DIV14 2.39 µM | Dd2 0.178 µM | GB4 2.13 µM | ICS 112 nM | P93_24 0.794 µM | P94_40 0.708 µM | PAD 0.891 µM | PC15 2.24 µM | SC27B 1 µM | TAB165 0.794 µM
inactive: [2] | [1]

CCC/C=C/C=C/C(=O)OC1/C(=C/C(=O)OC)CC2CC(C(C)O)OC(=O)CC(O)CC3CC(OC(C)=O)C(C)(C)C(O)(CC4C/C(=C/C(=O)OC)CC(/C=C\C(C)(C)C1(O)O2)O4)O3 (stereo not given)
inactive: [2] | [1]
active: AA1029 1.78 µM | AS120 1 µM | ATS95 2.51 µM | CP247 2.82 µM | CP297 1.69 µM | DFO2036 1.26 µM | DIV14 1.07 µM | Dd2 2.24 µM | GB4 1.51 µM | ICS 562 nM | P93_24 2.24 µM | P94_40 2.24 µM | PAD 1.78 µM | PC15 2.24 µM | SC27B 2.51 µM | TAB165 1.41 µM

C#CCN1CC(=O)N(COC(=O)[C@@H]2[C@@H](C=C(C)C)C2(C)C)C1=O
not listed: [1] | CP266 | CP297
inactive: all other assays above
